This is an account of results in the supplement of paper PMC3545927.

This experiment deals with furin, P09958. Put plainly: furin cleavage Z-score vs untreated control; higher = more cleavage, active = 3.5 or more, inactive = 1 or less, 8 variable residues between constant flanks. In short, it runs like this: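 Reactions of 0.01 ml ran for 7.5, 15 or 30 min in 50 mM HEPES pH 7.5 with CaCl2 and NaCl, at 1:10 enzyme:substrate. In them, purified furin acted on bead-held 8-mer peptides fused to a cDNA oligonucleotide. The cleavage Z-score was obtained by lowess-adjusting log sequencing counts of released DNA against furin-free reactions and scaling by median absolute deviation.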

This is one part of the list. No count for the full screen is at hand.

furin, P09958, sequence (P09958 whole entry, the tested form may be a part): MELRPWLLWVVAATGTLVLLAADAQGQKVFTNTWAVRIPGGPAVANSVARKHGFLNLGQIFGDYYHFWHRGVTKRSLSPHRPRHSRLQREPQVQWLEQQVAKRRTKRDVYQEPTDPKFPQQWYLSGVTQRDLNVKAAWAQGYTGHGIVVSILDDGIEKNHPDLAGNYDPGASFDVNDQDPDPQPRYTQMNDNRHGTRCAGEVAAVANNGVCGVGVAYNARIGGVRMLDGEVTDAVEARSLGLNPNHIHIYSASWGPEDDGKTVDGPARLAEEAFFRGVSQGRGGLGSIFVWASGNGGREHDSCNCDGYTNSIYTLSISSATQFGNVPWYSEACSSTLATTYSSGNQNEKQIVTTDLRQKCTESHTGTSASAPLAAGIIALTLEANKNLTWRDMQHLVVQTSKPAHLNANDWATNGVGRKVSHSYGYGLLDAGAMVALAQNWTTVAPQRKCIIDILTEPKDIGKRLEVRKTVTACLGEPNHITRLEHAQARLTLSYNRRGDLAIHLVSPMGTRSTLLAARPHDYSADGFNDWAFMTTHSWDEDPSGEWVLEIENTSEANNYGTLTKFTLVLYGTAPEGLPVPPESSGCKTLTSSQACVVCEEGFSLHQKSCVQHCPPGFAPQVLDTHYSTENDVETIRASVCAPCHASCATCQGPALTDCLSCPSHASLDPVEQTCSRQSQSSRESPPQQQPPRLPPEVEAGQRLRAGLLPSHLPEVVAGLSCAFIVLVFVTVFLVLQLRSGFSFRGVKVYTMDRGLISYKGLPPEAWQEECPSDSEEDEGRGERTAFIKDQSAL

For the sequence CAEQVTSTWVAGNASASA [HC2182], the “furin cleavage Z-score” value was 1.33 (7.5 min), -1.99 (inactive) (15 min) and 0.572 (inactive) (30 min).
In the same order, the values of CAVVCCSSSYAGNASASA [HC2057] are 0.153 (inactive), -0.457 (inactive) and -1.02 (inactive).
As to CALPRRPARSAGNASASA [FS-1231], the “furin cleavage Z-score” value reads like this: (7.5 min) 5.68 (active); (15 min) 6.25 (active); (30 min) 4.95 (active).
As for CAVKPRPARSAGNASASA [FS-1499], the “furin cleavage Z-score” value reads like this: (7.5 min) 10.9 (active); (15 min) 11.1 (active); (30 min) 7.25 (active).
In the case of CAVPRRPARAAGNASASA [FS-150], the “furin cleavage Z-score” value by setting is: (7.5 min) 9.11 (active); (15 min) 8.34 (active); (30 min) 7.62 (active).
On to CAVPESDAAAAGNASASA [HC1128], for which the “furin cleavage Z-score” value reads like this: (7.5 min) -0.849 (inactive); (15 min) -1.42 (inactive); (30 min) -1.68 (inactive).
The corresponding values for CADLGRPARSAGNASASA [FS-1447] are -0.204 (inactive), -0.114 (inactive) and 1.88.
Consider CARLRKQARAAGNASASA [FS-2711], for which the “furin cleavage Z-score” value (7.5 min) is 0.606 (inactive), the “furin cleavage Z-score” value (15 min) came to 1.95 and the “furin cleavage Z-score” value (30 min) came to 3.
Turning to CAVTPCAAEEAGNASASA [HC1376], the “furin cleavage Z-score” value reads like this: (7.5 min) -0.828 (inactive); (15 min) -1.48 (inactive); (30 min) -0.78 (inactive).
In the same order, the values of CARFPRAYSYAGNASASA [FS-2924] are -0.296 (inactive), 0.732 (inactive) and 4.36 (active).
The corresponding values for CARFKRQTSYAGNASASA [FS-2923] are 8.28 (active), 8.05 (active) and 8.39 (active).
In the same order, the values of CARLDRSYSYAGNASASA [FS-2986] are 0.288 (inactive), -0.0412 (inactive) and -1.47 (inactive).
As to CAVVCCSTSYAGNASASA [HC2058], the “furin cleavage Z-score” value is 1.72 (7.5 min), 0.804 (inactive) (15 min) and 2.04 (30 min).
Take CASTPCSAHPAGNASASA [HC2579]: the “furin cleavage Z-score” value was -0.671 (inactive) (7.5 min), 0.373 (inactive) (15 min) and 0.672 (inactive) (30 min).
For the sequence CAVVCCSYSYAGNASASA [HC2049], the “furin cleavage Z-score” value by setting is: (7.5 min) 0.949 (inactive); (15 min) 0.0975 (inactive); (30 min) -1.13 (inactive).
Consider CAVVCCMMSYAGNASASA [HC108], for which the “furin cleavage Z-score” value was 0.208 (inactive) (7.5 min), 0.787 (inactive) (15 min) and 1.59 (30 min).
In the same order, the values of CARFPRAAHPAGNASASA [FS-2139] are 3.15, 2.75 and 4.11 (active).
With CARFPRTWWQAGNASASA [FS-1949], the “furin cleavage Z-score” value is 0.217 (inactive) (7.5 min), -0.0617 (inactive) (15 min) and 0.886 (inactive) (30 min).
In the case of CAMWECSQHLAGNASASA [HC1688], the “furin cleavage Z-score” value was 0.266 (inactive) (7.5 min), 1.15 (15 min) and 1.3 (30 min).
Take CADTPCSGSWAGNASASA [HC1831]: the “furin cleavage Z-score” value was -0.725 (inactive) (7.5 min), -0.574 (inactive) (15 min) and -0.127 (inactive) (30 min).
Regarding CALGVRVCEKAGNASASA [HC1453], the “furin cleavage Z-score” value is -0.269 (inactive) (7.5 min), -0.873 (inactive) (15 min) and -1.56 (inactive) (30 min).
Consider CAIAAAGQLDAGNASASA [HC1640], for which the “furin cleavage Z-score” value by setting is: (7.5 min) 0.168 (inactive); (15 min) -0.469 (inactive); (30 min) -1.87 (inactive).
In the case of CAKRSRRIRPAGNASASA [FS-1461], the “furin cleavage Z-score” value reads like this: (7.5 min) -0.256 (inactive); (15 min) 1.6; (30 min) 0.134 (inactive).
The corresponding values for CASRDRRRREAGNASASA [FS-195] are 10.8 (active), 10.8 (active) and 7.22 (active).
Turning to CAKRLRRRREAGNASASA [FS-1224], the “furin cleavage Z-score” value reads like this: (7.5 min) 6.7 (active); (15 min) 5.88 (active); (30 min) 4.7 (active).
The corresponding values for CAKRARVVREAGNASASA [FS-262] are 9.07 (active), 8.16 (active) and 7.16 (active).
In the same order, the values of CAFLATCINGAGNASASA [HC695] are -1 (inactive), -1.97 (inactive) and 0.404 (inactive).
For the sequence CALVGSATLCAGNASASA [HC293], the “furin cleavage Z-score” value is -0.853 (inactive) (7.5 min), -0.387 (inactive) (15 min) and -0.923 (inactive) (30 min).
The corresponding values for CARREVPCHRAGNASASA [HC2433] are 0.899 (inactive), 1.63 and 1.91.
In the same order, the values of CAREPRLVGGAGNASASA [FS-2136] are -1.44 (inactive), -0.28 (inactive) and 0.256 (inactive).
In the same order, the values of CAATCINGVCAGNASASA [HC696] are -1.44 (inactive), -0.421 (inactive) and -0.171 (inactive).
With CAAAWETARHAGNASASA [HC1568], the “furin cleavage Z-score” value (7.5 min) was 0.137 (inactive), the “furin cleavage Z-score” value (15 min) was 0.318 (inactive) and the “furin cleavage Z-score” value (30 min) was -0.358 (inactive).
In the case of CAFVAPGERPAGNASASA [HC911], the “furin cleavage Z-score” value was -1.27 (inactive) (7.5 min), -0.656 (inactive) (15 min) and -0.848 (inactive) (30 min).
As for CAYRCRRPRHAGNASASA [FS-1621], the “furin cleavage Z-score” value was 0.22 (inactive) (7.5 min), 1.07 (15 min) and 0.99 (inactive) (30 min).
CARHGRRRRHAGNASASA [FS-1156]: the “furin cleavage Z-score” value is, setting by setting: (7.5 min) 10.6 (active); (15 min) 11.5 (active); (30 min) 8.22 (active).
The corresponding values for CAAAARRRRHAGNASASA [FS-638] are 5.47 (active), 5.84 (active) and 3.86 (active).
For the sequence CAFSPRRHWTAGNASASA [HC307], the “furin cleavage Z-score” value is 0.332 (inactive) (7.5 min), -0.669 (inactive) (15 min) and -0.85 (inactive) (30 min).
As for CATRRRTPRPAGNASASA [FS-1293], the “furin cleavage Z-score” value runs as follows: (7.5 min) -0.0603 (inactive); (15 min) -0.269 (inactive); (30 min) 0.573 (inactive).
For the sequence CARPGRLDRHAGNASASA [FS-917], the “furin cleavage Z-score” value was 1.02 (7.5 min), -0.871 (inactive) (15 min) and 0.899 (inactive) (30 min).
As to CASTRRRPRHAGNASASA [FS-1170], the “furin cleavage Z-score” value was 4.52 (active) (7.5 min), 3.46 (15 min) and 2.74 (30 min).
In the same order, the values of CAFQNRRARHAGNASASA [FS-1589] are 9.77 (active), 11.1 (active) and 10.3 (active).
The corresponding values for CATWVLVGGVAGNASASA [HC990] are 0.127 (inactive), -1.42 (inactive) and 0.528 (inactive).
The corresponding values for CAAYAAQGYKAGNASASA [HC782] are -0.0157 (inactive), -1.07 (inactive) and -0.556 (inactive).
